The list is not random: actives were taken first. Their share in the collection is about 3.4%.
GPR151 ag = activators of human GPR151, primary screen, cell-based, PathHunter beta-arrestin, luminescence; G-protein coupled receptor 151 (Homo sapiens), Q8TDV0; PathHunter beta-arrestin GPR151 cells; activation, % at 11.2 µM; hit rate 1% among 650,000; AID 1508602, 2020; in the data active = activation above about 4.9%
MITF inh = MITF inhibitors, primary screen, biochemical, AlphaScreen, human; inhibition, % at 2.6 µM; AlphaScreen MITF homodimerization, bead proximity signal; AID 1259374, 2018; hit rate 0.91% among 650,000; in the data active = inhibition above about 50%
FBW7 activator = FBW7 E3 ligase activators, primary screen, biochemical, AlphaScreen, human; F-box/WD repeat-containing protein 7 (Homo sapiens), Q969H0; hit rate 0.13% among 650,000; AlphaScreen FBW7–phospho-cyclin E peptide binding, activator screen; normalized activity (activation), % at 26.1 µM; in the data active = normalized activity above about 1.9%;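 also: purified mutant Fbw7 with reduced substrate affinity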
Target sequence (Q969H0 whole entry, looked up): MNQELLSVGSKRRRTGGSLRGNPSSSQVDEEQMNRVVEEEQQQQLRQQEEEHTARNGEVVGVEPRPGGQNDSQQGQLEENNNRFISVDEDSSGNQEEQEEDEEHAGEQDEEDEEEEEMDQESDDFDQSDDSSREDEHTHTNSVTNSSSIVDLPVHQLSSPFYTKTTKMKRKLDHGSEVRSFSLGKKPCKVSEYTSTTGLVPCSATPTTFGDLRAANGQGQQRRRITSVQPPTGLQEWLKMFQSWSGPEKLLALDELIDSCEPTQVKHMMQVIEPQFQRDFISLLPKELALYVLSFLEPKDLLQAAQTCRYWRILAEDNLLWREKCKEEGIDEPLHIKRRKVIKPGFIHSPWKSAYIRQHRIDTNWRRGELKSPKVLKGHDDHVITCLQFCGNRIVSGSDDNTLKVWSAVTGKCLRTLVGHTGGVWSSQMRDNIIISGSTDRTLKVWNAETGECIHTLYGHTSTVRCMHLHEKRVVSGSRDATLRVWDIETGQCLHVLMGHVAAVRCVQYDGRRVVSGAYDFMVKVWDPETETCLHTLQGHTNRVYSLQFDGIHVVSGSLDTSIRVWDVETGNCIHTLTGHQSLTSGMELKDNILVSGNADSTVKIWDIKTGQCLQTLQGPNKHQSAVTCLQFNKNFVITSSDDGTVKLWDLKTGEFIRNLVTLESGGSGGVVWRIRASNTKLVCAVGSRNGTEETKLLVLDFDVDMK
TEAD-YAP inh = TEAD-YAP interaction inhibition, primary screen, TEAD-YAP interaction inhibitor project, luminescence, HEK-TIYL cells. AID 1259422, 2018. inhibition, % at 9.12 µM. TEAD-Gal4/YAP UAS-luciferase luminescence. hit rate 1.4% among 640,000; in the data active = inhibition above about 32%
MITF confirm = MITF inhibitors, retest of hits, confirmation, biochemical, AlphaScreen, triplicate | hit rate 16% among 4,700 | inhibition, % at 2.6 µM | AlphaScreen MITF homodimerization, biotin/His-MITF beads | shares compounds with MITF inh;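 active = inhibition above a cutoff derived from the DMSO control wells, cut at about 28% in these data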;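 also: inhibitors lower the bead chemiluminescence by keeping MITF from dimerizing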
AlphaScreen intf2 = AlphaScreen optical interference compounds, counter-screen for MITF inhibitor project, biochemical, triplicate; shares compounds with MITF inh; LysRS AlphaScreen counterscreen, signal interference; inhibition, % at 2.6 µM; hit rate 7.6% among 4,700; AID 1259376, 2018;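 active = inhibition above a cutoff derived from the DMSO control wells, cut at about 30% in these data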
A number is an active result; n = inactive; x = not tested or not shown.

SMILES | GPR151 ag | MITF inh | FBW7 activator | TEAD-YAP inh | MITF confirm | AlphaScreen intf2
c1ccc(Nc2nc(Nc3ccccc3)nc(Oc3ccccc3)n2)cc1 | n | n | n | n | x | x
CCC(C)c1ccccc1OCCCNCCCOC (stereo not drawn) | n | 60 | n | n | n | n
Cc1ccccc1C1c2[nH]c3ccccc3c2CCN1C(=O)CCN1CCCCO1 (stereo not drawn) | n | n | n | n | x | x
C=C(C)Cn1c(SCCC(C)C)nc2c1c(=O)n(C)c(=O)n2C | n | n | n | n | x | x
CC(C)CCOC(=O)c1ccc(NC(=O)c2ccncc2)cc1 | n | n | n | n | x | x
CC1CCCCN1C(=O)CN1CCN(c2ncccn2)CC1 (stereo not drawn) | n | 54 | n | n | n | n
COc1cccc(CN2CCN(C(=O)c3cccnc3)CC2)c1 | n | 70 | n | n | n | n
CCc1cccc(NC(=O)Oc2cccc(C)c2)c1 | n | n | n | n | x | x
COc1ccc(NC(=O)CCC(=O)OCC(=O)c2ccc(Cl)c(Cl)c2)cc1 | n | 62 | n | n | n | n
COC(=O)c1ccccc1NC(=O)Nc1ccc(Cl)cc1 | n | n | n | n | x | x
COC(=O)C1C(c2cccc(F)c2)c2c([nH][nH]c2=O)CC1(C)O (stereo not drawn) | n | n | n | n | x | x
O=C(CN1CCCC1)Nc1c2c(nc3ccccc13)N(c1ccccc1)CC2 | n | 72 | n | n | n | n
Cc1ccc2c3c(ccc2n1)NC1=C(C(=O)CCC1)C3c1ccccn1 (stereo not drawn) | n | 63 | n | n | n | n
Cc1[nH]ncc1-c1ccc(NC(=O)[C@@H]2Cc3ccccc3CN2)c(OCCN(C)C)c1 | n | 67 | n | n | n | n
Cc1nc(NC(=O)c2ccccc2F)sc1C(=O)O | n | n | n | n | x | x
CCOC(=O)COc1ccc(S(=O)(=O)Nc2ccc(Br)cc2)cc1 | n | n | n | n | x | x
CC(C)(C)n1nnnc1C(c1ccc2ncccc2c1)N1CCOCC1 (stereo not drawn) | n | 53.7 | n | n | n | n
O=C1CCC/C(=N\NC(=O)c2cc(-c3ccncc3)nc3ccccc23)C1 | n | n | n | n | x | x
S=C(Nc1ccc(Cl)cc1)N(Cc1ccccc1)Cc1cccs1 | n | n | n | n | x | x
COc1cc(CN2CCN(Cc3ccccc3Br)CC2)c([N+](=O)[O-])cc1OC | n | 71 | n | n | n | n
Cc1cc(N)c(O)c2ncccc12 | n | 81 | n | n | 104 | 101
O=C(CN1C(=O)c2cccc([N+](=O)[O-])c2C1=O)OCC(=O)c1ccccc1Cl | n | n | n | n | x | x
Cc1ccc(NC(=O)COc2ccc(C(=O)NCc3ccccc3)cc2)cc1 | n | n | n | n | x | x
CCN(CC1CCCO1)C(=O)c1ccc(OC2CCN(C(=O)COC)CC2)cc1 (stereo not drawn) | n | n | n | n | x | x
CCc1nc(C)ccc1OCc1nc2ccncc2[nH]1 | n | 58 | n | n | n | n
SMILES | GPR151 ag | MITF inh | FBW7 activator | TEAD-YAP inh | MITF confirm | AlphaScreen intf2
S=c1nc2ccccc2c2[nH]c3ccccc3n12 | n | 56.2 | n | n | n | n
CCn1nc(C(=O)Nc2nc3ccccc3s2)cc1C | n | 69 | n | 88 | n | n
C=COCCCNc1ncnc2sc(-c3ccccc3)cc12 | n | 60.9 | n | n | n | n
CCOC(=O)c1ccccc1NC(=O)c1ccccc1NS(=O)(=O)c1ccccc1 | n | n | n | n | x | x
COc1cc(OC)c(CN2CCCC(CO)C2)cc1Br (stereo not drawn) | n | 54.7 | n | n | n | n
CCc1ccc(NC(=O)CSc2nnc(-c3ccncc3)n2CCCN(C)C)cc1 | n | 88 | n | n | n | n
C=CCNCCOc1ccc(C)cc1[N+](=O)[O-] | n | 52 | n | n | n | n
CCOC(=O)C1=C(C)N=c2s/c(=C\c3c(F)cccc3Cl)c(=O)n2C1c1ccc(C)cc1 (stereo not drawn) | n | n | n | n | x | x
Brc1ccccc1OCCCCN1CCNCC1 | n | 51 | n | n | n | n
O=C(Oc1ccc([N+](=O)[O-])c2cccnc12)c1ccc(F)cc1 | n | 60 | n | n | 66 | 100
